Bioassay records deposited in PubChem BioAssay by National Center for Advancing Translational Sciences (NCATS).
This is a sample that favours compounds with a hit; in the whole collection about 2.4% have one here.
D2 antagonist – HTS Assay for Allosteric Antagonists of the Human D2 Dopamine Receptor: Primary Screen for Antagonists. HEK293 TREx D2 cells, calcium flux, dopamine EC80. 340,000 tested, 2% active. D(2) dopamine receptor (Homo sapiens), P14416. inhibition, % at 10 µM; in the data active = inhibition above about 30%; inactive = below that, where a call was filed; also: 0% is about no effect
Target sequence (P14416 whole entry, looked up): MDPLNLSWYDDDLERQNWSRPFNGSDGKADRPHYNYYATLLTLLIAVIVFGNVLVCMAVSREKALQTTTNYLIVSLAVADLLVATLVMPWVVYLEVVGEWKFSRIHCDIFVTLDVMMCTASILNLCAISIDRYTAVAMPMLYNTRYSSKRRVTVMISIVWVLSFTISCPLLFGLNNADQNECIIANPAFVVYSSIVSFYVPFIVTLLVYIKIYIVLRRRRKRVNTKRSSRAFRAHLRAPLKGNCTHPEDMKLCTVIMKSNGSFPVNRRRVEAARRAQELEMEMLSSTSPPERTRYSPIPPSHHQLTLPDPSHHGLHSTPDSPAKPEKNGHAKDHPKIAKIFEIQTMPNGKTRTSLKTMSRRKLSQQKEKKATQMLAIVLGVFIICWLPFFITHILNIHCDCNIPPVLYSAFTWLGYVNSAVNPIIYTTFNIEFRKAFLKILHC
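Overnight-induced (tetracycline, 30 C) HEK293 T-REx cells carrying force-coupled D2 receive a no-wash calcium dye, then compound, then EC80 dopamine at 180 s; signals are read kinetically throughout.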
D2 ag-1 – Beta-Arrestin HTS for Positive Allosteric Modulators of the Human D2 Dopamine Receptor: Agonists; activation, % (concentration not given with the values); DiscoveRx PathHunter D2 beta-arrestin, luminescence, 90 min; 100% = 57 uM dopamine signal; 360,000 tested, 0.084% active; in the data active = activation above about 40%; inconclusive = between about 15% and that limit
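DiscoveRx PathHunter D2 beta-arrestin cells (2,100/well) attached overnight, then compound-stimulated 90 min at 37 C in HBSS/10 mM HEPES/0.1% Tween-20 buffer; beta-galactosidase complementation read by luminescence after 1 h at ambient temperature. Dopamine 57 uM final (EC100) as control.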
D2 ag-2 – HTS Assay for Allosteric Agonists of the Human D2 Dopamine Receptor: Primary Screen for Agonists; HEK293 T-REx D2 cells, calcium flux agonist mode; D(2) dopamine receptor (Homo sapiens), P14416; 340,000 tested, 0.53% active; activation, % at 2 µM;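 active = activation over 3 SD above normal in the single-dose calcium agonist read, cut at about 30% in these data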; also: 0% is about no effect
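Calcium-flux readout, 1 cycle/sec over 180 s following compound pin transfer, in inducible HEK293 Trex D2 cells (force-coupled); dopamine controls included. Positive calcium responses during this window marked compounds as potential agonists.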
D2 PAM-1 – Beta-Arrestin HTS for Positive Allosteric Modulators of the Human D2 Dopamine Receptor: Potentiators; 360,000 tested, 0.23% active; potentiation, % (test concentration not listed); DiscoveRx D2 beta-arrestin cells, luminescence, 90 min; 100% = 57 uM dopamine signal; in the data active = potentiation above about 50%; inconclusive = mostly about 30% to 49%
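D2 cells co-treated with compound plus 50 nM dopamine (EC20) for 90 min at 37 deg C to detect potentiation. Beta-arrestin recruitment was read as enzyme-fragment luminescence after 1 h at ambient temperature. Full response was set by 57 uM dopamine.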
D2 PAM-2 – HTS Assay for Positive Allosteric Modulators of the Human D2 Dopamine Receptor: Primary Screen for Potentiators; D(2) dopamine receptor (Homo sapiens), P14416; HEK293 T-REx D2, calcium flux, EC20 dopamine potentiation; potentiation, % at 10 µM; 340,000 tested, 0.34% active;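 active = potentiation over 3 SD above the plate norm, cut at about 30% in these data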; also: 0% is about no effect
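Tetracycline-induced Hek293 Trex D2 cells, force-coupled to calcium, loaded with no-wash calcium dye. Compound added with 180 s kinetic read for agonism, then EC20 dopamine and a further 180 s read for potentiation.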
The depositor's hits bear a star; ? = inconclusive; / = no result given.

SMILES | D2 antagonist | D2 ag-1 | D2 ag-2 | D2 PAM-1 | D2 PAM-2
Cc1ccc(NC(=O)CC2S/C(=N/N=C/C=C/c3ccccc3)NC2=O)cc1Cl (centres undefined) | 10.1 | -2.4 | 0.5 | -0.7 | 7.1
CC(=O)Nc1cccc(NC(=O)CSc2cn(CC(=O)N3CCCCCC3)c3ccccc23)c1 | / | / | -0.1 | / | -5.4
O=C(O)CCCC(=O)Nc1nc(-c2ccc(F)cc2)cs1 | 9.4 | -1.0 | -0.5 | -8.6 | 34.5*
CCOC(=O)CC1C(=O)NCCN1c1nc2ccc(C)cn2c(=O)c1/C=C1\SC(=S)N(C(C)CC)C1=O (centres undefined) | 31.8* | / | 72.7* | / | -5.9
COc1ccccc1N1CCN(C(=S)Nc2ccccc2)CC1 | 47.2* | 4.8 | 0.3 | -12.4 | -5.2
CC1(C)C(=O)NC(=O)N1Cc1ccccc1 | 44.8* | -2.6 | -0.4 | -15.5 | -5.1
COc1ccccc1C(=O)O/N=C(/c1ccncc1)c1ccc([N+](=O)[O-])cc1 | -8.2 | ? | 1.5 | 100.1* | 3.9
CCOc1ccc(NCc2cc3c(C(C)(C)C)nn(-c4ccccc4)c3[nH]c2=O)cc1 | -7.1 | -4.1 | 0.3 | -33.1 | 1.7
CCn1c(CN2CCOCC2)nc2cc(NC(=O)c3ccc([N+](=O)[O-])cc3)ccc21 | / | / | 18.1 | / | 2.5
COc1ccc2c(c1)-c1ccccc1S(=O)(=O)N2C | 33.7* | 0.7 | 0.5 | -12.6 | -18.5
S=c1[nH]nc(-c2ccccc2)n1/N=C/c1ccc(Cl)cc1 | -6.6 | 7.9 | -1.7 | -16.7 | -1.1
CC(C)NC(=O)COc1coc(CN2CCN(C(=O)c3ccco3)CC2)cc1=O | 49.7* | -3.6 | -0.1 | -22.4 | 7.1
CCC1CCCCN1C(=O)COc1ccccc1NC(C)=O (centres undefined) | -4.5 | 0.5 | -1.5 | -12.8 | 32.2*
Cc1nc(N2CCC(C)CC2)c2nnn(Cc3ccccc3)c2n1 | -24.3 | -0.9 | 0.4 | -33.8 | 33.9*
CN(C)C=NC(=O)c1cc(C(=O)c2ccccc2Cl)c[nH]1 | 46.3* | -0.6 | 0.4 | 2.9 | -3.6
S=C(Nc1ccc(Cl)cc1Cl)N1CCN(c2ccccn2)CC1 | 18.2 | 2.2 | 7.8 | -1.3 | 1.1
COc1cc(NC(=O)COC(=O)Cc2ccsc2)cc(OC)c1 | 30.5* | 1.4 | 0.8 | -0.1 | -11.9
COc1ccc(C)cc1NC(=O)C(NS(=O)(=O)c1cccs1)c1ccccc1 (centres undefined) | / | / | / | / | -0.2
CC(C)C1Nc2ccc(S(N)(=O)=O)cc2C2C=CCC21 (centres undefined) | 15.7 | 5.3 | 0.5 | 51.6* | 1.9
CCOc1ccc(CCNC(=O)c2ccc3c(c2)N(Cc2ccc(F)cc2)CCS3)cc1 | / | / | / | / | 3.6
CCCCN1CCCC1CNC(=O)c1cc(C#N)c2ccccc2c1OC (centres undefined) | 84.4* | / | 1.2 | / | -26.6
CCOc1ccc(-c2c(C(=O)N/N=C/c3ccc(C)cc3)nnn2-c2nonc2N)cc1 | -1.9 | 4.9 | 39.0* | -0.6 | 6.1
COCC(C)n1c(COc2ccccc2F)nnc1SCC(=O)c1c(N)n(C)c(=O)n(C)c1=O (centres undefined) | -6.7 | -3.9 | 0.8 | -6.6 | 14.9
COc1ccc(-n2nc3ccc(NC(=O)c4c(OC)cccc4OC)cc3n2)cc1 | / | / | -0.3 | / | 8.7
COc1ccccc1N1CCN(CCC(=O)Nc2cccc(F)c2)CC1 | / | 2.2 | 20.7 | -41.6 | -31.7
SMILES | D2 antagonist | D2 ag-1 | D2 ag-2 | D2 PAM-1 | D2 PAM-2
Nc1c(-c2nc(-c3ccncc3)no2)nnn1CC(=O)Nc1ccccc1 | / | / | -0.1 | / | 2.8
CCOC(=O)c1sc2ccccc2c1S(=O)(=O)Nc1c(C)cccc1C | / | / | 1.8 | / | 2.9
CCc1noc(-c2ccc(N3CCCCC3C)c([N+](=O)[O-])c2)n1 (centres undefined) | / | / | -0.7 | / | -7.4
COc1cc(NC(=O)c2cc3c(=O)n(Cc4ccco4)ccc3nc2C)cc(OC)c1OC | / | / | -0.3 | / | 9.7
O=C(CCCC(=O)OCC(=O)c1ccc(F)cc1)Nc1cc(C(F)(F)F)ccc1Cl | 46.9* | -4.0 | 0.6 | 0.0 | -20.1
COc1ccc(NC(=O)Nc2nnc(-c3ccccc3F)s2)cc1 | 41.3* | -0.1 | 1.9 | -2.5 | -0.3
CN(C)CCCNC(=O)/C(=C\c1ccc(-c2cccc([N+](=O)[O-])c2)o1)NC(=O)c1ccccc1 | 36.9* | 0.2 | 1.0 | -10.3 | -0.9
O=C(NCc1ccc(Cl)cc1)NC1COc2ccccc2C1 (centres undefined) | / | / | 0.3 | / | 9.7
COC(=O)c1sccc1S(=O)(=O)N(CC(=O)NCc1ccc(C)cc1)c1ccccc1 | / | / | 0.1 | / | 7.1
COc1ccc(C(=O)Oc2cc(N)n(S(=O)(=O)c3ccc(C)cc3)n2)cc1 | 38.4* | -9.5 | 0.8 | -12.4 | 7.2
COc1cccc(NC(=O)[C@H](Cc2ccccc2)NC(=O)[C@@H]2Cc3ccccc3CN2)c1 | 35.4* | -1.2 | -0.4 | -11.2 | 5.7
CC(=O)N1c2ccc(S(=O)(=O)NCCC(=O)Nc3ccc(Br)c(C)c3)cc2CC1C (centres undefined) | / | / | -0.2 | / | 0.5
CCOc1ccc(NC(=O)c2ccc3c(c2)CCN3S(=O)(=O)CC)cc1 | / | / | 7.7 | / | 1.0
COc1ccccc1N1CCN(C(=O)C(=O)c2cn(CC(=O)N3CCCCCC3)c3ccccc23)CC1 | 37.6* | 4.5 | -0.4 | -27.0 | -17.6
OCc1cnc(SCc2ccccc2)n1Cc1ccccc1 | -1.7 | -0.7 | -0.3 | -5.9 | 0.9
CC(C)Cn1nc(C(=O)NCc2ccccc2CN2CCCC2)c2ccccc2c1=O | 44.9* | -1.2 | -0.1 | -31.5 | -29.8
Cn1c(Cn2nnc3ccccc32)nnc1SCC(N)=O | 6.9 | -2.7 | -3.1 | -5.0 | 33.9*
COc1ccc(C(=O)c2nccc3cc(OC)c(OC)cc23)cc1OC | -15.6 | ? | 0.0 | 94.5* | 15.0
Cc1nn(-c2ccccc2)c(-n2cccc2)c1C(=O)NCCc1ccc(Cl)cc1 | / | / | -1.0 | / | 8.5
COc1ccccc1OCc1ccc(C(=O)N2CCN(C(=O)c3ccco3)CC2)cc1 | 35.4* | 1.5 | 0.0 | -7.9 | -6.4
C#CCOCCOCCOCCNc1nc(N2CCN(C(=O)[C@H](C)n3cc(CCCN=C(N)N)nn3)CC2)nc(N2CCN(C(=O)[C@H](CCCCN)n3cc(CCCC)nn3)CC2)n1 | 31.0* | / | 0.2 | / | -2.4
